# Measured values reported in PubChem BioAssay (NCATS).
# Results filed as inconclusive are left out. Activity calls are given as the source filed them. Unless noted, the call rests on the fitted dose curve; in most records, active means well fitted curve in the direction sought with a large enough effect; inconclusive means small, poorly fitted or top-dose-only effect, or another doubt; inactive means no such curve, though single readings can be large; an effect the other way counts as inactive or inconclusive.
# How the values were obtained:
# [1] = biological target: Lysosomal acid glucosylceramidase (Homo sapiens) (UniProt P04062); test: Glucocerebrosidase-p2 (AID 348; in the data active means potency below about 10 µM; further: potency means the concentration at half of the fitted maximal effect); conditions: purified GBA, blue fluorogenic substrate, 40 min
# Sequence of Lysosomal acid glucosylceramidase (Homo sapiens) (P04062 whole entry, looked up): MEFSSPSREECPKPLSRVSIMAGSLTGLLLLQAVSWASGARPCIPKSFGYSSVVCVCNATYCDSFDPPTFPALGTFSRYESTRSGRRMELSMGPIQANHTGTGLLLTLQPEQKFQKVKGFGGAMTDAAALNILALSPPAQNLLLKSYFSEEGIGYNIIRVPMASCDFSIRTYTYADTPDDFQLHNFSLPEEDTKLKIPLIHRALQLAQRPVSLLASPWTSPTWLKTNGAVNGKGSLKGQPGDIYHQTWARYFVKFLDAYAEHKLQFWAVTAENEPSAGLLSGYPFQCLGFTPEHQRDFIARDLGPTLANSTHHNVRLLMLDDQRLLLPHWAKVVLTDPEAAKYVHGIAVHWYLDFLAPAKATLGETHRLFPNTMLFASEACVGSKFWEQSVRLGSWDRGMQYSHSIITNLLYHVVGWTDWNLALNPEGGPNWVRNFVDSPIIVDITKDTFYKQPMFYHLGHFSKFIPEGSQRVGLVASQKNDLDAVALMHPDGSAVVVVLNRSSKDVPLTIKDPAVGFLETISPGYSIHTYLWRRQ
# Summary of the method: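 Normal human glucocerebrosidase (0.2 nM) with blue fluorogenic substrate (80 uM final) in citrate/phosphate pH 5.9 with 10mM sodium taurocholate, 0.01% tween-20; 40 min RT, NaOH/glycine stop; fluorescence Ex 365/Em 440; AC50 from a titration from 0.6 nM upwards.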
# [2] = Stat Signaling Pathway (AID 446; active means well fitted curve in either direction with a large enough effect, not every such curve was filed as active;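 further: ME-180 cervical cancer cells given 40 pM IL-6 alongside compound; SIE-controlled beta-lactamase reporter measured as 460/530 nm FRET emission ratio; on the % scale 0 is the no-effect control and ±100 the full control effect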); conditions: ME-180 SIE beta-lactamase reporter, IL-6 stimulated, 5 h; at 7.69 µM (top of the series) unless noted
# Summary of the method: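 Overnight-plated ME-180 cells bearing a STAT Inducible Element beta-lactamase reporter; 5 h co-exposure to compound and 40 pM IL-6; values normalized to 300 pM IL-6 and 125 nM JAK inhibitor controls.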
# [3] = biological target: Glucocorticoid receptor (Homo sapiens) (UniProt P04150); test: GR-EFC Redistribution (AID 451; calls by dose curve; further: potency means the concentration at half of the fitted maximal effect); conditions: CHO-K1 GR-EFC translocation, beta-gal luminescence, 2 h
# Sequence of Glucocorticoid receptor (Homo sapiens) (P04150 whole entry, looked up, the tested form may be a part): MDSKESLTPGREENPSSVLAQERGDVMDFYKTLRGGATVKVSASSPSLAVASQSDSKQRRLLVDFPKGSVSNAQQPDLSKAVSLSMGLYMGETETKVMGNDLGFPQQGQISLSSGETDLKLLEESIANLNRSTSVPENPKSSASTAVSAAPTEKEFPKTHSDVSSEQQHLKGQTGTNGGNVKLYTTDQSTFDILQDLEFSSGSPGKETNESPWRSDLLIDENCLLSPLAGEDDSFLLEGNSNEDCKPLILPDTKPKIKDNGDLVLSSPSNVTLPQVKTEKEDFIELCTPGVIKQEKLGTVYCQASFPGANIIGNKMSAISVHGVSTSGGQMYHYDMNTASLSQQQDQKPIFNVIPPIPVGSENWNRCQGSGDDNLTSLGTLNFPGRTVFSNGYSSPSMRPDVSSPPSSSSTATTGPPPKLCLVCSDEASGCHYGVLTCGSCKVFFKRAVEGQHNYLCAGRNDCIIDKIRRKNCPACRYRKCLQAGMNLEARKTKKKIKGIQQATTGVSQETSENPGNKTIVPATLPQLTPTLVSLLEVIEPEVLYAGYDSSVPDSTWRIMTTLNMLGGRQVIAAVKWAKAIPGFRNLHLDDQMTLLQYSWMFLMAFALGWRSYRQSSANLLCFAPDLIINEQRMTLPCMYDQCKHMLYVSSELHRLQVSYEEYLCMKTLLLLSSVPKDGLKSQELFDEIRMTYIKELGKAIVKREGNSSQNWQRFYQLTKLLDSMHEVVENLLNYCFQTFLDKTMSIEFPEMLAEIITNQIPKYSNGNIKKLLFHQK
# Summary of the method: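 CHO-K1 cells expressing nuclear EA and GR-ED fragments of b-gal; compounds titrated up to 46 uM final, 2 h at 37 C. GR nuclear translocation read as complemented b-gal luminescence after 1 h RT detection.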
# [4] = biological target: Mitogen-activated protein kinase 10 (Mus musculus) (UniProt Q61831); test: JNK3 AlphaScreen Assay (AID 530; active means well fitted curve in either direction with a large enough effect, not every such curve was filed as active;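 further: kinase came from lysate of stimulated human HepG2 cells; signal reports phosphorylation of biotinylated GST-cJun 1-79 at Ser73 with 10 µM ATP; on the % scale 0 is the no-effect control and ±100 the full control effect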); conditions: JNK3 lysate, c-Jun phosphorylation; series mostly up to 57.1 µM
# Summary of the method: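 Activity was read by AlphaScreen after JNK3-containing HepG2 lysate (cytokine pre-activated) phosphorylated biotinylated GST-cJun with 10 uM ATP at room temperature. Phospho-Ser73 cJun antibody with Protein-A acceptor beads provided detection.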
# [5] = biological target: Cytochrome P450 3A4 (Homo sapiens) (UniProt P08684); test: qHTS Assay for Inhibitors and Substrates of Cytochrome P450 3A4 (AID 884); conditions: recombinant CYP3A4, Luciferin-PPXE luminescence; series mostly up to 57.1 µM; further: nearly all actives have a fitted effect of over 50% in size; further: potency means the concentration at half of the fitted maximal effect
# Sequence of Cytochrome P450 3A4 (Homo sapiens) (P08684 whole entry, looked up): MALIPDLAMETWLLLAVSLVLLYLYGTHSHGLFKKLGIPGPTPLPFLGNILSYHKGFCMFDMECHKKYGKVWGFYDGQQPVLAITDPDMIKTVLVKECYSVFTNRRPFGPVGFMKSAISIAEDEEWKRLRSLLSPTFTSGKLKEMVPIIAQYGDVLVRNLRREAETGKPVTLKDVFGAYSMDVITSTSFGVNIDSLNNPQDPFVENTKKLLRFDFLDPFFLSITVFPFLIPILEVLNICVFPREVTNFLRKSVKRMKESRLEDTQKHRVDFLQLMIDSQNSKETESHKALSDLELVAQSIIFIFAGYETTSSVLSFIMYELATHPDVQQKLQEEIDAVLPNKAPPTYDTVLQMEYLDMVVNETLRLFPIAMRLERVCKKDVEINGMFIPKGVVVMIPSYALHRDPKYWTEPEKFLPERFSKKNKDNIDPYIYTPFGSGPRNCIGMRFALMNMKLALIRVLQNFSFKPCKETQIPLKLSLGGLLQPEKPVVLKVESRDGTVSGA
# Summary of the method: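 Luminescent readout of luciferin produced by CYP3A4 (20 nM) dealkylation of Luciferin-PPXE, 25 uM (its KM). NADPH-driven reaction ran 60 min at RT after 10 min compound preincubation; data scaled to 57 uM ketoconazole as 100% inhibition.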
# [6] = qHTS Assay for Lipid Storage Modulators (AID 1519; calls by dose curve); conditions: Drosophila S3 cells, BODIPY lipid droplet/cell ratio, laser cytometry, cells loaded with oleic acid; for activity change, negative = inhibition: at 57.5 µM (top of the series)
# Summary of the method: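 Cells seeded at 5,000 per well were treated with compounds over a concentration series and loaded with oleic acid (400 uM, as added). Lipid droplet fluorescence (488 nm excitation, 500-530 nm channel) was read by laser-scanning cytometry and normalized to 20 uM Triacsin C.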
# [7] = Primary qHTS for small molecule stabilizers of the endoplasmic reticulum resident proteome: Secreted ER Calcium Modulated Protein (SERCaMP) assay (AID 1508630); conditions: SH-SY5Y GLuc-SERCaMP (Gaussia luciferase released on ER calcium loss) secretion, thapsigargin, luminescence; series mostly up to 38.4 µM; further: on the % scale 0 is the no-effect control and ±100 the full control effect
# Summary of the method: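 The SH-SY5Y reporter protocol was run at 3 concentrations up to 38.3 uM (primary) or 11 concentrations (follow-up): 16 h compound, 100 nM thapsigargin for 4 h, then extracellular luciferase luminescence.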
# [8] = biological target: 3',5'-cyclic-AMP phosphodiesterase 4B (Homo sapiens) (UniProt Q07343); test: qHTS Assay for Inhibitors of PDE-IV (AID 607; active means well fitted activation curve with a large enough effect in the main read-out, with a control signal flat, not every such curve was filed as active; further: % of control where 0% means no effect); conditions: HEK293 ACTOne CNG channel cells, membrane potential fluorescence; series mostly up to 22.9 µM
# Sequence of 3',5'-cyclic-AMP phosphodiesterase 4B (Homo sapiens) (Q07343 whole entry, looked up): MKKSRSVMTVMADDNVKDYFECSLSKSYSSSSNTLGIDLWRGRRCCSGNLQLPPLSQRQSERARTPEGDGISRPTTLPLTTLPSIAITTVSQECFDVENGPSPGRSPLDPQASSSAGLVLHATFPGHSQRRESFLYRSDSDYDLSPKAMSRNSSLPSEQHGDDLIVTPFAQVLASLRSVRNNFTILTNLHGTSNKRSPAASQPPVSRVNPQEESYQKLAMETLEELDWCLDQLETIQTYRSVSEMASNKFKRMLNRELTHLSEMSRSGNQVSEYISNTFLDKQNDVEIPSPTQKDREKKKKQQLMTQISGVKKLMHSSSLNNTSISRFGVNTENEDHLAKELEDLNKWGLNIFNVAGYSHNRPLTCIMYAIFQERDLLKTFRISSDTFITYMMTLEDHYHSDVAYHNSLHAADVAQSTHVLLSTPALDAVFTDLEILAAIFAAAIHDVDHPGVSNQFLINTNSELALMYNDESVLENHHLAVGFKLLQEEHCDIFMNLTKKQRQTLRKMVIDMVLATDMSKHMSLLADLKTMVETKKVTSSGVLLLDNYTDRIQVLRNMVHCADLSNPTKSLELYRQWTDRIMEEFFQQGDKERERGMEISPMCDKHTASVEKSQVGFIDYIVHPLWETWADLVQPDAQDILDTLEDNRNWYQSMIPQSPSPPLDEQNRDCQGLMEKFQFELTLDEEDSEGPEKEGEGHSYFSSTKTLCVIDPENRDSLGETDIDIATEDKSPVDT
# Summary of the method: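 Live HEK293 cells with a modified cyclic nucleotide-gated (CNG) channel report intracellular cAMP via membrane-potential dye fluorescence (ex 535/em 590 nm). Endogenous PDE-IV was targeted. Compounds were tested at up to 22.9 uM final; RO 20-1724 100 uM served as control.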
# [9] = NFAT Signaling Pathway (AID 444; active means well fitted curve in either direction with a large enough effect, not every such curve was filed as active;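 further: carbachol stimulus at about its EC50 of 1 µM final; on the % scale 0 is the no-effect control and ±100 the full control effect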); conditions: Jurkat NFAT-bla M1, carbachol, beta-lactamase ratio, 5 h; at 7.69 µM (top of the series) unless noted
# Summary of the method: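 Jurkat cells with NFAT-driven β-lactamase reporter and co-expressed M1 receptor, stimulated with carbachol (final 1 uM, ~EC50), compound titration, 5 h at 37 °C. CCF4 loaded 1 h at RT; 460/530 nm ratio gave %activity and AC50.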
# [10] = biological target: Cytochrome P450 1A2 (Homo sapiens) (UniProt P05177); test: p450-cyp1a2 (AID 410; calls by dose curve; further: potency means the concentration at half of the fitted maximal effect;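 on activity change, negative = inhibition: -100% = full effect of reference inhibitor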); conditions: recombinant CYP1A2, luciferin-ME demethylation, luminescence; series mostly up to 57 µM
# Sequence of Cytochrome P450 1A2 (Homo sapiens) (P05177 whole entry, looked up): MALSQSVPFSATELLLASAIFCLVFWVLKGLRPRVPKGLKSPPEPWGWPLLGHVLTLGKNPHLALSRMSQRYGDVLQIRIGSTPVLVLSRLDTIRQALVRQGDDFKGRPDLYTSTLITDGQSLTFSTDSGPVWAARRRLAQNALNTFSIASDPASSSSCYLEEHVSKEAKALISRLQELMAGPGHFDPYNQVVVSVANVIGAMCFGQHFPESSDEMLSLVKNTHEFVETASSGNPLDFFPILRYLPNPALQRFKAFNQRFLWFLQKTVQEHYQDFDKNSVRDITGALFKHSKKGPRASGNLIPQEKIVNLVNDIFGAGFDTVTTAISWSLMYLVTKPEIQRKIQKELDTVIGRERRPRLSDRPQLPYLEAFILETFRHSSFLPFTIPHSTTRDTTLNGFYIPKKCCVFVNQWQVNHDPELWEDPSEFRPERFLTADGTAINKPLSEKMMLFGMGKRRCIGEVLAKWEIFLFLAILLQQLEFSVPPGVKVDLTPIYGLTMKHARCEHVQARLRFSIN
# Summary of the method: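 O-Demethylation of luciferin 6' methyl ether by human CYP1A2 is monitored as luciferase luminescence. Substrate sits at Km (100uM); enzyme is 20nM. Values are scaled to 57 uM furafylline as maximal inhibition.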
# [11] = biological target: Cytochrome P450 3A4 (Homo sapiens) (UniProt P08684); test: qHTS Assay for Activators of Cytochrome P450 3A4 (AID 885); conditions: recombinant CYP3A4, Luciferin-PPXE luminescence, 60 min; series mostly up to 57.1 µM; further: nearly all actives have a fitted effect of over 65% in size; further: potency means the concentration at half of the fitted maximal effect
# Summary of the method: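 Using 20nM recombinant human CYP3A4 in potassium phosphate (200mM), substrate Luciferin-PPXE at 25uM, luminescent luciferin detection followed a 60-min RT NADPH reaction; data scaled to 57 uM ketoconazole.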
# [12] = AP1 Signaling Pathway (AID 357; active means well fitted curve in either direction with a large enough effect, not every such curve was filed as active; further: on the % scale 0 is the no-effect control and ±100 the full control effect); conditions: ME-180 AP-1-bla reporter, EGF-induced, beta-lactamase ratio, 5 h; at 7.69 µM (top of the series) unless noted
# Summary of the method: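 ME-180 cells with beta-lactamase reporter under AP-1 response element, stimulated with EC50 EGF; compounds tested in titration series, 5 h at 37 °C. CCF4 substrate added 2.5 h at room temperature; 460/530 nm emission ratio gave %activity and AC50.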
# [13] = biological target: Glucocorticoid receptor (Homo sapiens) (UniProt P04150); test: GR-GFP Redistribution (AID 450;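 active means compounds whose dose series gives a full or clear partial fitted curve of increased nuclear translocation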; further: potency means the concentration at half of the fitted maximal effect); conditions: U2OS GR-GFP nuclear translocation, laser cytometry, 2 h
# [14] = biological target: Cytochrome P450 2C19 (Homo sapiens) (UniProt P33261); test: qHTS Assay for Inhibitors and Substrates of Cytochrome P450 2C19 (AID 899); conditions: recombinant CYP2C19, luciferin-H EGE luminescence; series mostly up to 57.1 µM; further: potency means the concentration at half of the fitted maximal effect; nearly all actives have a fitted effect of over 60% in size
# Sequence of Cytochrome P450 2C19 (Homo sapiens) (P33261 whole entry, looked up): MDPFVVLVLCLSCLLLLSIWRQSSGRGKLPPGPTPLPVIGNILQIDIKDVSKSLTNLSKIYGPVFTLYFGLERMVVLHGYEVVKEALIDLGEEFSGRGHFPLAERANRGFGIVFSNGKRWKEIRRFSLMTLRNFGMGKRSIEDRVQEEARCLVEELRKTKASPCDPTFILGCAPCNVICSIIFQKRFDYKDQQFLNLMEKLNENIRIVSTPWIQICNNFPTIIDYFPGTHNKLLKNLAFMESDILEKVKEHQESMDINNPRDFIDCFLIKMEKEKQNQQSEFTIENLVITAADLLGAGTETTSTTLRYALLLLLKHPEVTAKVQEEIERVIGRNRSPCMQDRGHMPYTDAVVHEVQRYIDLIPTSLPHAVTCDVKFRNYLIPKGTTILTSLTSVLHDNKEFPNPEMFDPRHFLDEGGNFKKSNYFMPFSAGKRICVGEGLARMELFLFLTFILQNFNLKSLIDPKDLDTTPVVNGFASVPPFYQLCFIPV
# Summary of the method: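 Luminescent read-out of luciferin formed from Luciferin-H EGE (10uM, equal to KM). Enzyme 5nM in 50mM KPO4; compound added, 10 min at 37C, then NADPH regenerating system for 60 min at 37C. Full inhibition defined by 57uM ketoconazole.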
# [15] = Confirmation and Secondary Assay for Modulators of Hemoglobin Beta Chain Splicing at IVS2 705 locus (AID 930); conditions: HeLa EGFP-705 splicing reporter, GFP fluorescence, 48 h; series mostly up to 38.3 µM;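 further: HeLa cells stably expressing the EGFP-705 splicing reporter; GFP fluorescence per well restored by corrected splicing of the IVS2-705 intron in EGFP; % of control where 0% means no effect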
# Summary of the method: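 HeLa cells stably carrying EGFP interrupted by mutant beta-globin intron 2 (IVS2-705) treated 2 days at 37C with compound; 500 nM antisense PNA as control. Correct splicing read as total peak GFP intensity per well by laser-scanning cytometry.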
# [16] = biological target: Ubiquitin carboxyl-terminal hydrolase 1 (Homo sapiens) (UniProt O94782); test: Inhibitors of USP1/UAF1: Pilot qHTS (AID 504865); conditions: purified USP1/UAF1, Ub-rhodamine cleavage fluorescence; series mostly up to 54.9 µM; further: nearly all actives have a fitted effect of over 35% in size; further: potency means the concentration at half of the fitted maximal effect
# Sequence of Ubiquitin carboxyl-terminal hydrolase 1 (Homo sapiens) (O94782 whole entry, looked up): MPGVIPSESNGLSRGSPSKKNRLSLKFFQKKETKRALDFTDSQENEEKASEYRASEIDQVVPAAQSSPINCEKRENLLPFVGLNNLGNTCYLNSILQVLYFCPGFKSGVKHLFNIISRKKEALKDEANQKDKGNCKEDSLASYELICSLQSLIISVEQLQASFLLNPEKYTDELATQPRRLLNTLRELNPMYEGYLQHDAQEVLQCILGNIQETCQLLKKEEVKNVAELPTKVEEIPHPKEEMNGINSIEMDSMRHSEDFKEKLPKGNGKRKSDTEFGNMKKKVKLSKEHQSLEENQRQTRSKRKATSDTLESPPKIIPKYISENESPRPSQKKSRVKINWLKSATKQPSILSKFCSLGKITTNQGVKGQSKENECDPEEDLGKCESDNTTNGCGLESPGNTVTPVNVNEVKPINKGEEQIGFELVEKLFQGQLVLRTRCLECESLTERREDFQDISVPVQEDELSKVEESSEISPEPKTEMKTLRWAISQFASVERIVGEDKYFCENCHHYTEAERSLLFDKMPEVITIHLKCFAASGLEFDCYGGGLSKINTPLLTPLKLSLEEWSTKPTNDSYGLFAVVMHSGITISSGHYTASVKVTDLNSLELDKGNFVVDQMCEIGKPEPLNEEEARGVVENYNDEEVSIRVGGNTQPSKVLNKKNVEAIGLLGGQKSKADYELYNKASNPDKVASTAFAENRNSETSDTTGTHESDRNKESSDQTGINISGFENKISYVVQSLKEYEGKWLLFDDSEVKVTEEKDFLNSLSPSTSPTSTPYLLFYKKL
# Summary of the method: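 Kinetic fluorescence assay: 1nM USP1/UAF1, 15 min compound preincubation, then 150nM Ub-Rho; 480/540 nm.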
# [17] = Confirmation and Secondary Assay for Modulators of Hemoglobin Beta Chain Splicing at IVS2 654 locus (AID 910); conditions: HeLa EGFP-654 splicing reporter, GFP fluorescence, 48 h; series mostly up to 38.3 µM;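 further: HeLa cells stably carrying EGFP split by mutant beta-globin IVS2-654 intron; % of control where 0% means no effect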
# Summary of the method: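 HeLa cells stably expressing EGFP interrupted by β-globin IVS2-654 intron, seeded overnight in Opti-MEM/2% FCS, then treated 2 days at 37 °C. Restored splicing read as total peak GFP intensity per well by laser scanning cytometry (488 nm excitation, 500–520 nm emission); 500 nM antisense PNA as control.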
# [18] = biological target: Cytochrome P450 2D6 (Homo sapiens) (UniProt P10635); test: qHTS Assay for Inhibitors and Substrates of Cytochrome P450 2D6 (AID 891); conditions: recombinant CYP2D6, luciferin-ME EGE luminescence; series mostly up to 57.1 µM; further: potency means the concentration at half of the fitted maximal effect; nearly all actives have a fitted effect of over 60% in size
# Sequence of Cytochrome P450 2D6 (Homo sapiens) (P10635 whole entry, looked up): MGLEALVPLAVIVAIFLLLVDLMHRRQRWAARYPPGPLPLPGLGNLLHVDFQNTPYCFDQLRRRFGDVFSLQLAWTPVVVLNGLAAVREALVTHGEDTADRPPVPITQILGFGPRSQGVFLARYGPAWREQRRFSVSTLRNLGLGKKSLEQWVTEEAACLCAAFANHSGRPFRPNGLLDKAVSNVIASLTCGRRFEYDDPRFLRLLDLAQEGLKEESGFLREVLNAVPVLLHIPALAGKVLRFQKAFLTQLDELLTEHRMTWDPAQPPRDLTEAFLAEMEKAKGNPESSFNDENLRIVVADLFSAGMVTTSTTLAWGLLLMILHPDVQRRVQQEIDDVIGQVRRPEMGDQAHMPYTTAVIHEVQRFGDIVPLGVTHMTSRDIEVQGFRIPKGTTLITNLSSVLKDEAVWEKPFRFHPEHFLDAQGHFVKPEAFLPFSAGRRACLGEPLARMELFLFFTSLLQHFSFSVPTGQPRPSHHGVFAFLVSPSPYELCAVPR
# Summary of the method: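 Luminescent read-out of luciferin formed by 5 nM human CYP2D6 demethylating 30 uM Luciferin-ME EGE (Km level) over 60 min at room temperature after NADPH regeneration addition. Data normalized to full inhibition by 1.43 uM quinidine.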
# [19] = measured here: cell count channel max response
# [20] = measured here: lipid channel max response
Structure (SMILES),Potency [1],"activity, negative = inhibition [2]",Potency [3],Potency [4],Potency [5],"activity change, negative = inhibition [6]","max response [6, 19]","max response [6, 20]",outcome [7],Potency [8],"activity change, negative = inhibition [9]",Potency [10],Potency [11],"activity change, negative = inhibition [12]",Potency [13],Potency [14],outcome [15],Potency [16],Potency [17],Potency [18]
O=C(c1cccc(F)c1)N1CCC2(CC1)CCN(c1ccncc1)CC2,> 11.4 µM (inactive),24% (inactive),> 46 µM (inactive),inactive,inactive,-0.521% (inactive),-17.2%,-16.4%,inactive,–,–,–,–,–,–,–,–,–,–,–
O=C(c1ccncc1)N1CCC2(CCCN(c3ccccn3)C2)CC1,> 11.4 µM (inactive),4.12% (inactive),> 46 µM (inactive),inactive,–,7.75% (inactive),10.2%,19.9%,inactive,inactive,–,–,–,–,–,–,–,–,–,–
CC(C)NC(=O)N1CCC2(CC1)CCN(S(=O)(=O)c1ccccc1)CC2,> 11.4 µM (inactive),-1.93% (inactive),> 46 µM (inactive),inactive,–,3.73% (inactive),-0.645%,4.57%,inactive,inactive,6.99% (inactive),–,–,–,–,–,–,–,–,–
Cn1cccc1C(=O)N1CCC2(CCCN(C(c3ccccc3)c3ccccc3)C2)CC1,> 11.4 µM (inactive),6.33% (inactive),> 46 µM (inactive),inactive,–,4.95% (inactive),6.53%,18.7%,inactive,inactive,–,12.6 µM (active),inactive,–,–,–,–,–,–,–
O=C(c1cnccn1)N1CCC2(CCCN(C(c3ccccc3)c3ccccc3)C2)CC1,> 11.4 µM (inactive),14% (inactive),> 46 µM (inactive),inactive,1.58 µM (active),0.62% (inactive),6.86%,7.68%,inactive,–,–,20 µM (active),inactive,–,–,–,–,–,–,–
FC(F)(F)c1ccccc1-c1nccc(NCc2ccccc2)n1,–,-13.7% (inactive),> 46 µM (inactive),inactive,–,6.15% (inactive),0.814%,5.46%,inactive,–,-3.71% (inactive),12.6 µM (active),inactive,-1.94% (inactive),> 46 µM (inactive),6.31 µM (active),inactive,6.31 µM (active),–,–
COC(=O)N1CCC2(CC1)CN(c1ccccc1)C2,> 11.4 µM (inactive),8.16% (inactive),> 46 µM (inactive),inactive,inactive,-0.409% (inactive),4.45%,2.93%,inactive,inactive,–,inactive,–,–,–,6.31 µM (active),–,–,–,–
COc1ccc(CNc2nc(-c3ccc(C(=O)N(C)C)cc3)nc3ccccc23)c(OC)c1,> 11.4 µM (inactive),–,> 46 µM (inactive),inactive,–,6.93% (inactive),-11.3%,8.44%,inactive,–,–,15.8 µM (active),inactive,–,> 46 µM (inactive),–,inactive,inactive,inactive,–
COc1ccc(NC(=O)N2CC[C@@]3(CCCN(C(C)=O)C3)C2)cc1,> 11.4 µM (inactive),6.12% (inactive),> 46 µM (inactive),inactive,–,5.28% (inactive),4.36%,12%,inactive,inactive,13.8% (inactive),–,–,–,–,–,–,–,–,–
O=C(c1cccc(F)c1)N1CCC2(CCN(Cc3nccs3)CC2)CC1,> 11.4 µM (inactive),-0.835% (inactive),> 46 µM (inactive),–,inactive,6.34% (inactive),8.7%,20.4%,inactive,–,–,1.58 µM (active),15.8 µM (active),–,–,1.58 µM (active),–,–,–,–
CN(C)C(=O)c1ccc(-c2cncnc2NCc2cccs2)cc1,–,17.8% (inactive),> 46 µM (inactive),inactive,3.16 µM (active),6.52% (inactive),22.2%,27.8%,inactive,inactive,6.04% (inactive),20 µM (active),inactive,8.21% (inactive),> 46 µM (inactive),–,inactive,inactive,–,–
Cc1noc(C)c1-c1nc(N2CCOCC2)c2ccccc2n1,–,19.8% (inactive),> 46 µM (inactive),inactive,6.31 µM (active),2.85% (inactive),6.88%,9.54%,inactive,inactive,16.1% (inactive),0.316 µM (active),inactive,-9.5% (inactive),> 46 µM (inactive),–,inactive,–,–,–
Cc1noc(C)c1-c1ccc2ncnc(NC3CC3)c2c1,> 11.4 µM (inactive),–,> 46 µM (inactive),inactive,–,-8.16% (inactive),-21.4%,-28.4%,inactive,inactive,–,–,–,–,> 46 µM (inactive),–,inactive,inactive,–,–
COC(=O)N1CCC2(CCCN(Cc3nccs3)C2)CC1,> 11.4 µM (inactive),-5.19% (inactive),> 46 µM (inactive),inactive,–,5.26% (inactive),2.22%,10.9%,inactive,inactive,–,inactive,inactive,–,–,–,–,–,–,–
CN(C)Cc1ccccc1-c1nccc(NCc2cccs2)n1,–,0.159% (inactive),> 46 µM (inactive),inactive,–,10.9% (inactive),4.85%,9.23%,inactive,–,-11.6% (inactive),0.794 µM (active),–,3.22% (inactive),> 46 µM (inactive),–,inactive,inactive,inactive,1.58 µM (active)
CC(C)CN1CCCC2(CCN(C(=O)c3cnccn3)CC2)C1,> 11.4 µM (inactive),7.99% (inactive),> 46 µM (inactive),inactive,–,1.42% (inactive),5.13%,9.23%,inactive,inactive,–,inactive,inactive,–,–,–,–,–,–,–
COc1ccc(C(=O)N2CCC3(CCCN(CC(C)C)C3)CC2)cc1,> 11.4 µM (inactive),-5.73% (inactive),> 46 µM (inactive),inactive,–,2.63% (inactive),21.1%,26.9%,inactive,–,–,inactive,inactive,–,–,–,–,–,–,–
